This note sets out measurements from PubChem BioAssay AID489025 (Southern Research Specialized Biocontainment Screening …, 2010).

Screen size: about 2,300 compounds; about 790 (34%) were called active. The rule behind the calls is not given here. This is one part of the list. Results with a measured potency or affinity are listed apart.

This assay in a line: THP-1 cell cytotoxicity, dose response, cytotoxicity control for non-replicating M. tuberculosis project (AID 489025). The note with it: THP-1 cell viability; series mostly up to 40 µM.
With `O=C(Nc1sc2c(c1C(=O)O)CCCC2)c1ccc(F)cc1`, the compound was called inactive.

For `O=C(c1ccc([N+](=O)[O-])o1)N1CCc2ccccc2C1`, the result was inactive. For `COC(=O)CCC(=O)Nc1sc(Cc2ccccc2)c(C)c1C(N)=O` the value was “inactive”; for `O=C(CCSc1nnc(-c2ccncc2)o1)Nc1ccc(Cl)cc1`, “inactive”. The result for `CC1(C)CC(=O)c2cc(C(=O)NNc3ccccc3)c(=O)n(-c3ccccc3)c2C1` reads “inactive”; that for `Cc1c(Cl)cccc1-c1ccc(CNCc2ccccn2)o1`, “inactive”; that for `CC(C)(C)CC(=O)NC(=S)NCc1ccco1`, “inactive”. The result for `O=C(c1cc(F)ccc1F)C1CCCN(Cc2ccc3nonc3c2)C1` (stereo not given) reads “inactive”; that for `COCc1[nH]nc2c1C(c1sccc1C)C(C#N)=C(N)O2` (stereo not given), “inactive”; that for `CCOC(=O)N1CCC(N2CCCC(C(=O)c3ccc4cc(OC)ccc4c3)C2)CC1` (stereo not given), “inactive”. `CCOC(=O)CNCCC(=O)c1ccc(Br)cc1`: the call was inactive. As to `O=C(NCc1cccs1)c1ccc([N+](=O)[O-])cc1`, the compound was called inactive.

For `O=C(Nc1nccs1)c1ccc2ccccc2c1`, the compound was called inactive. The result for `CCOC(=O)c1cc(-c2csc(COc3ccc(Cl)cc3)n2)on1` reads “inactive”; that for `CC(C)CCC1=NN(C(=O)c2ccco2)C(O)(C(F)(F)F)C1` (stereo not given), “inactive”; that for `O=C(NC(=S)NCCc1ccccc1)c1ccccc1`, “inactive”. With `Cc1cc(C(=O)NNc2ccc(Cl)cc2)no1`, the compound was classed as inactive. For `O=C(OCc1ccccn1)c1ccc(COc2ccccc2Cl)o1` the value was “inactive”; for `Cc1n[nH]c(C)c1CCNC(=O)C1CCC(=O)N(Cc2ccccc2F)C1` (stereo not given), “inactive”.

With `C=CCn1c(NC(=O)c2ccccc2)nc2ccccc21`, the call was inactive. With `O=C(Nc1ccc(Cl)cc1)C1CCCC1`, the outcome was inactive. For `O=C(Nc1nc2ccccc2n1CCN1CCCC1)C1CCCCC1` the value was “inactive”. For `Cn1c(CNc2ccccc2O)nc2ccccc21` the value was “inactive”. The result for `CCCCSc1nnc(-c2cc(Br)ccc2N)c(=O)[nH]1` reads “inactive”; that for `O=C(c1ccc(Br)o1)N1CCC(Cc2ccccc2)CC1`, “inactive”; that for `CN1c2ccsc2/C(=N/Nc2ccccc2)CS1(=O)=O`, “inactive”. `O=C1Nc2cc(C(=O)NCCCN3CCOCC3)ccc2S/C1=C/c1cccc(Cl)c1`: the outcome was inactive. For `CCc1ccc(N2CCN(CCNC(=O)Nc3ccc(OC)cc3)CC2)cc1` the value was “inactive”; for `COC(=O)c1ccc(N2CCN(CCNC(=O)Nc3ccc(OC)cc3)CC2)cc1`, “inactive”. The result for `O=C1CC(N2CCSCC2)C(=O)N1CCc1ccccc1` (stereo not given) reads “inactive”. With `CCOC(=O)C(=O)Cc1nc2ccccc2s1`, the compound was called inactive. For `Cc1ccc(-c2nnc(COC(=O)c3cccs3)o2)cc1` the value was “inactive”; for `O=C(NCCN1C(=O)S/C(=C\c2ccccc2F)C1=O)C1CCN(S(=O)(=O)c2cccs2)CC1`, “inactive”.

On to `O=C(COc1ccc2ccccc2c1)N1CCCC1`, for which the compound was classed as inactive.

As to `O=C(O)CCCCCN1C(=O)/C(=C\c2ccncc2)SC1=S`, the call was inactive. For `O=C(COC(=O)CCN1C(=O)/C(=C\C=C\c2ccccc2)SC1=S)Nc1cc(F)ccc1F` the value was “inactive”. The result for `CCOC(=O)Cn1cc(C#N)c2ccccc21` reads “inactive”; that for `CC1CCC/C(=C\Nc2ccc(C(=O)O)c(O)c2)C1=O` (stereo not given), “inactive”. For `Cc1cccnc1NC(=O)C1COc2ccccc2O1` (stereo not given) the value was “inactive”; for `N=c1oc2ccccc2cc1C(=O)Nc1ccccc1`, “inactive”; for `Cc1cc(Cl)ccc1N(CC(=O)NCc1ccccc1)S(C)(=O)=O`, “inactive”. `CC(=O)c1ccc(NC(=O)c2cc(CC(C)C)on2)cc1`: the result was inactive. `CN(CCS(=O)(=O)c1ccc(Cl)cc1)Cc1cccnc1`: the compound was classed as inactive. Turning to `O=C(COc1ccc(Br)cc1)N/N=C1/SCC(=O)N1Cc1ccccc1`, the compound was classed as inactive. For `COC(=O)C(C)Oc1ccc2cc(-c3ccccc3)c(=O)oc2c1` (stereo not given) the value was “inactive”; for `O=C(NC(=S)N1CCN(C/C=C/c2ccccc2)CC1)c1ccco1`, “inactive”.

As for `COc1ccc(NC(=O)C(=O)NNC(=O)C(C)Oc2ccc(Cl)cc2Cl)cc1` (stereo not given), the outcome was inactive.

As for `O=C(Nc1nnc(COc2ccc(Cl)cc2)s1)c1ccco1`, the compound was classed as inactive. For `C=CCN(CC=C)C(=O)Cc1ccc(F)cc1` the value was “inactive”; for `C=C(C)C1Cc2c(C)nn(-c3nc(C)cc(C)n3)c2C1` (stereo not given), “inactive”; for `CCOC(=O)Cn1c(-c2ccccc2)ccc(C#N)c1=O`, “inactive”. For `O=C1c2cccc3cc([N+](=O)[O-])cc(c23)C(=O)N1c1ccccc1O` the value was “inactive”. For `NCCNc1ccc([N+](=O)[O-])c2cccnc12` the value was “inactive”; for `CC(=O)Nc1ccc(OC(=O)c2ccc(Br)c([N+](=O)[O-])c2)cc1`, “inactive”. For `O=[N+]([O-])c1cnc(Nc2ccc(Cl)cn2)c([N+](=O)[O-])c1`, the compound was called inactive. For `O=c1cc(-c2ccccc2Cl)oc2ccc([N+](=O)[O-])c(O)c12` the value was “inactive”; for `Cc1ccc(OC(=O)c2sc3ncn(C)c(=O)c3c2C)cc1`, “inactive”; for `CC(C)CN1C(=O)/C(=C(/C#N)C(=O)NC2CCCCC2)c2ccccc21`, “inactive”. For `Cc1ccc(NC(=O)CO/N=C/c2ccccc2C)c(C)c1`, the compound was classed as inactive. For `COc1cc2[nH]c(Cl)c([N+](=O)[O-])c2cc1OC` the value was “inactive”; for `CCOC(=O)c1csc(COc2ccc(OC)cc2)n1`, “inactive”. For `O=C(NCc1nnc(SC/C=C/c2ccccc2)o1)c1ccco1` the value was “inactive”; for `O=C(CCNc1cccc(Cl)c1)c1ccco1`, “inactive”. The result for `COC(=O)CCc1nc2c(C#N)c(-c3ccc(Cl)cc3)ccn2n1` reads “inactive”; that for `O=C(CC1CCCC1)OCn1nnc2ccccc2c1=O`, “inactive”. Turning to `CCCCCCCCCCn1cc(C(C)=O)c(=O)[nH]c1=O`, the call was inactive. Consider `O=C(N/N=C/c1ccccn1)c1cc([N+](=O)[O-])cc([N+](=O)[O-])c1`, for which the outcome was inactive. The result for `O=C(O/N=C/c1ccc2c(c1)OCO2)c1ccc([N+](=O)[O-])cc1` reads “inactive”; that for `CCOC(=O)COc1ccc2c(=O)c(-c3ccccc3)coc2c1`, “inactive”; that for `COc1ccc2c([N+](=O)[O-])c(N3CCCC3)[nH]c2c1`, “inactive”. For `CC(C)(C)NCc1cc(Br)ccc1OC1CCCC1` the value was “inactive”; for `CC(C)(C)c1cc(CN2CCN(CCO)CC2)cc(C(C)(C)C)c1O`, “inactive”; for `CN(C)CCC(=O)N1c2ccccc2Sc2ccc(C(F)(F)F)cc21`, “inactive”. For `O=C(NCC1CCCCC1)c1ccco1` the value was “inactive”. As to `Brc1c(-c2ccc3c(c2)OCO3)nc2ncccn12`, the result was inactive.

Consider `CCn1cc(C(=O)O)c(=O)c2cc(F)c(N3CCN(C(=S)NC(=O)c4ccccc4)CC3)cc21`, for which the compound was called inactive. In the case of `CCCNC(=O)NC(=O)COc1ccc2oc3ccccc3c2c1`, the outcome was inactive.

Regarding `CC(C)(C)c1ccc(S(=O)(=O)NNC(=O)c2cc3ccccc3[nH]2)cc1`, the compound was classed as inactive. The result for `CCOC(=O)c1ccc(-n2c(CCC(=O)O)ccc2-c2cccs2)cc1` reads “inactive”; that for `CCOC(=O)c1csc(NC(=O)COc2ccc(Cl)cc2Cl)n1`, “inactive”. The result for `COCCSc1nnc(NC(=O)CCS(=O)(=O)Cc2ccccc2)s1` reads “inactive”.

Consider `COc1ccc(C(=O)CCS(=O)(=O)c2ccc(C)cc2)cc1OC`, for which the call was inactive. Take `CC(C)Cc1nnc(NC(=O)CCS(=O)(=O)c2ccc(Cl)cc2)s1`: the compound was called inactive.

For `O=C(COc1ccc2ccccc2c1)Nc1nccs1`, the outcome was inactive. The result for `O=C(COC(=O)c1ccccc1)NCc1cccs1` reads “inactive”; that for `Cc1ccc(OC(=O)c2ccc(Br)o2)cc1`, “inactive”; that for `CC(=O)NCCOC(=O)Nc1sc(=S)n(C)c1C`, “inactive”. The result for `O=C(CCNc1cccc(Cl)c1)c1cccs1` reads “inactive”; that for `NC(=S)n1[nH]c(-c2ccc([N+](=O)[O-])cc2)c(N=Nc2ccc(O)cc2)c1=O`, “inactive”. For `Cc1ccc(/C=N/NC(=O)c2ccncc2)o1` the value was “inactive”; for `Cc1ccccc1-n1c(C)cc(/C=N/NC(=O)c2ccncc2)c1C`, “inactive”; for `Cc1cc(OCc2cc(C(=O)N(C)CCc3cnn(C)c3)no2)cc(C)c1Cl`, “inactive”. With `Cc1ccc(OCCCCn2ccnc2)c([N+](=O)[O-])c1`, the compound was classed as inactive. Turning to `Cc1cc(OCCCn2ccnc2)ccc1C(C)C`, the result was inactive. For `c1ccc2cc(OCCCn3ccnc3)ccc2c1` the value was “inactive”; for `c1ccc(-c2ccccc2OCCCCn2ccnc2)cc1`, “inactive”; for `COc1ccc(-c2noc(-c3cc4ccccc4oc3=O)n2)cc1`, “inactive”. `CCCOc1ccc(N2CC(C(=O)Nc3ccccn3)CC2=O)cc1` (stereo not given): the result was inactive. The result for `O=S(=O)(Nc1nccs1)c1ccc(NCc2cc(Br)cc(Br)c2O)cc1` reads “inactive”; that for `COCC(=O)Nc1ccccc1NC(C)=O`, “inactive”; that for `S=C(Nc1ccc2c(c1)OCO2)Nc1ccc2c(c1)OCO2`, “inactive”. In the case of `O=C1CC(Sc2ncccn2)C(=O)N1c1ccccc1C(F)(F)F` (stereo not given), the outcome was inactive. For `CCOc1c(OC(C)=O)ccc(/C=C2\N=C(SCC)SC2=O)c1[N+](=O)[O-]` the value was “inactive”; for `Cc1c(C(=O)N(C)C)sc2nc(-c3ccccn3)[nH]c(=O)c12`, “inactive”. For `CCCCOC(=O)c1ccc(NC(=O)C2CCCO2)cc1` (stereo not given) the value was “inactive”; for `COCCNC(=O)c1cc2cc(Cl)cc(Cl)c2oc1=O`, “inactive”.

As for `COC(=O)c1cc2c(ccc3ccccc32)oc1=O`, the compound was called inactive. The result for `C=CCOc1ccc(CNCCO)cc1OCC` reads “inactive”; that for `O=S(=O)(c1ccc(Cl)c2ccccc12)N1CCCC1`, “inactive”. The result for `CN(C(=O)COC(=O)c1ccc([N+](=O)[O-])cc1Cl)C1CCCCC1` reads “inactive”.

Regarding `N#Cc1cc(N)ccc1-n1cccc1`, the compound was classed as inactive. Consider `Cc1cc(C(=O)N/N=C/c2ccc(OC(=O)c3ccccc3Br)cc2)n[nH]1`, for which the result was inactive. The result for `Cc1cc2ccccc2n1CCNC(=O)C(C)(C)C` reads “inactive”. For `CC(C)OC(=O)C(C)Oc1ccc(C(=O)NCCc2ccccc2)cc1` (stereo not given) the value was “inactive”; for `O=C(CC1CCCCC1)NCc1ccccc1`, “inactive”.

Consider `CC1CCN(C(=O)COC(=O)c2cc3ccccc3cc2O)CC1`, for which the outcome was inactive. As for `CCNC(=O)COC(=O)c1ccc(-c2nc3ccccc3s2)s1`, the compound was called inactive. The result for `CCSc1ncc(/C=N/Nc2ccc(Cl)cc2)n1C` reads “inactive”; that for `Cc1ccc(NC(=O)COC(=O)C2=COCCO2)c([N+](=O)[O-])c1`, “inactive”; that for `Cc1c(NC(=O)c2coc(=O)c(Br)c2)c(=O)n(-c2ccccc2)n1C`, “inactive”.
